# Test results: PubChem BioAssay (NCATS)
# Where “and” joins values, the source holds several entries; their conditions need not be identical. Identical values can stand only once. A number with no mark means an inactive call. Records with an inconclusive call do not appear. Calls of active or inactive are those of the source. Unless noted, calls come from the whole dose curve; as a rule, active = well fitted inhibition curve with a large enough effect; inconclusive = small, poorly fitted or top-dose-only effect; inactive = flat fitted curve, though single readings scatter.
# Legend:
# [1] = Drug repurposing screens with cells derived from glioblastoma tumor samples (AID 1345199); conditions: GBM patient neurospheres viability, ATP luminescence, 48 h; note: nearly all actives have a fitted effect of over 40% in size; note: potency is the fitted concentration of half-maximal effect; for activity, negative = cell killing: % is set by controls: 0 for no effect and ±100 for the full control effect
# Procedure, shortened: (§1)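 Primary testing used CD133+ neurospheres from four GBM patients, seven concentrations, 48 h exposure and ATP-based viability; confirmation added three slower-growing patient lines.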
# astro = control astrocytes; assay: as above; conditions: viability, ATP luminescence, 48 h; series mostly up to 45.9 µM
# Procedure, shortened: as §1
# [2] = molecular target: Nuclear receptor subfamily 1 group I member 2 (Rattus norvegicus) (UniProt Q9R1A7); assay: qHTS assay for small molecule activators of the rat pregnane X receptor (rPXR) signaling pathway (AID 651751; call rule not given here; note: 0% is about no effect); conditions: rPXR reporter cells, luciferase (One-Glo), 24 h
# Nuclear receptor subfamily 1 group I member 2 (Rattus norvegicus), sequence (Q9R1A7 whole entry, looked up): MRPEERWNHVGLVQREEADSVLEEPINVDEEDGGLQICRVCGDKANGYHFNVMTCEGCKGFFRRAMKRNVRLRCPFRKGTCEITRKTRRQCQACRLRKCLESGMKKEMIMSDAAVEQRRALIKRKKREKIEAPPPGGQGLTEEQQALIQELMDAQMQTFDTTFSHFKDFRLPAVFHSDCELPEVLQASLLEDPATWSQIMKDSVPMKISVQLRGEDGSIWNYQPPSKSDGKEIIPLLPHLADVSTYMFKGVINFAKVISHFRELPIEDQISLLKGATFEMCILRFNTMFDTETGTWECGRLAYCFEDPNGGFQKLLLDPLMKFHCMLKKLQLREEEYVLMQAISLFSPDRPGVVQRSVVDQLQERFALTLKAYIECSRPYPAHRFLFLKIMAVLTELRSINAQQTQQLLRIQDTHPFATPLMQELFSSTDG
# [3] = qHTS assay for small molecule activators of the human pregnane X receptor (PXR) signaling pathway (AID 720659; call rule not given here; note: 0% is about no effect); conditions: DPX-2 HepG2 CYP3A4-luciferase, 24 h; series mostly up to 92.3 µM
# [4] = at 45.9 µM (top of the series), tumour line B
# [5] = at 45.9 µM (top of the series), tumour line D
# [6] = at 46.1 µM (top of the series), tumour line C
# [7] = at 46 µM (top of the series), tumour line A
# [8] = at 20 µM (top of the series), tumour line C
# [9] = at 21.2 µM (top of the series), tumour line B
# [10] = at 21.2 µM (top of the series), tumour line D
# [11] = at 21.3 µM (top of the series), tumour line A
smiles,measurement,setting,value
C#CCOc1ccc2c(C)cc(=O)oc2c1,"activity, negative = cell killing",[1]; [4],-16.6%
same,"activity, negative = cell killing",[1]; [5],-17.5%
same,"activity, negative = cell killing",[1]; [6],-16.5%
same,Potency,astro,inactive
CN1C(=O)CN2CCc3ccccc3C2c2cc(Cl)ccc21 (stereo not drawn),"activity, negative = cell killing",[1]; [4],-19.8%
same,"activity, negative = cell killing",[1]; [5],-13.4%
same,"activity, negative = cell killing",[1]; [7],-22.5%
same,"activity, negative = cell killing",[1]; [6],-33.9%
same,Potency,astro,inactive
O=C1CSC2(CCN(CCCN3c4ccccc4Sc4ccc(Cl)cc43)CC2)N1,"activity, negative = cell killing",[1]; [6],-24.2%
same,Potency,[1]; tumour line A,3.16 µM (active)
same,Potency,[1]; tumour line D,20 µM (active)
same,Potency,astro,25.1 µM (active)
CC1=C(/C=C/C(C)=C/C=C/C(C)=C/C=C/C=C(C)/C=C/C=C(C)/C=C/C2=C(C)CCCC2(C)C)C(C)(C)CCC1,"activity, negative = cell killing",[1]; [4],-10.1%
same,"activity, negative = cell killing",[1]; [5],-14.5%
same,"activity, negative = cell killing",[1]; [7],-34.5%
same,"activity, negative = cell killing",[1]; [6],5.35%
same,Potency,astro,inactive
NCc1ccccc1CC(=O)N[C@@H]1C(=O)N2C(C(=O)O)=C(CSc3nnnn3CC(=O)O)CS[C@H]12,"activity, negative = cell killing",[1]; [8],-8.3%
same,"activity, negative = cell killing",[1]; [9],-4.52%
same,"activity, negative = cell killing",[1]; [10],-30%
same,"activity, negative = cell killing",[1]; [11],-23.4%
same,Potency,astro,inactive
O=S(=O)(O)O,"activity, negative = cell killing",[1]; [4],3.03%
same,"activity, negative = cell killing",[1]; [5],-20.1%
same,"activity, negative = cell killing",[1]; [7],-0.209%
same,"activity, negative = cell killing",[1]; [6],-1.26%
same,Potency,astro,inactive
Cc1c(C)c2c(c(C)c1O)CC[C@@](C)(CCC[C@H](C)CCC[C@H](C)CCCC(C)C)O2,"activity, negative = cell killing",[1]; [4],-3.57% and 0.952%
same,"activity, negative = cell killing",[1]; [5],-15.8% and 5.62%
same,"activity, negative = cell killing",[1]; [7],-28.9%
same,"activity, negative = cell killing",[1]; [6],-17.8% and 12.9%
same,Potency,astro,inactive
CC1(C)O[C@@H]2C[C@H]3[C@@H]4CCC5=CC(=O)C=C[C@]5(C)[C@H]4[C@@H](O)C[C@]3(C)[C@]2(C(=O)CO)O1,"activity, negative = cell killing",[1]; [4],-5.55%
same,"activity, negative = cell killing",[1]; [7],-10.6%
same,"activity, negative = cell killing",[1]; [6],-10.7%
same,Potency,astro,inactive
CO[C@@H]1[C@@H](O[C@@H]2O[C@H](C)[C@@H](O[C@H]3C[C@@](C)(O)[C@@H](O)[C@H](C)O3)[C@H](N(C)C)[C@H]2O)[C@@H](CC=O)C[C@@H](C)[C@@H](O[C@@H]2CC[C@H](N(C)C)[C@@H](C)O2)/C=C/C=C/C[C@@H](C)OC(=O)C[C@H]1O,"activity, negative = cell killing",[1]; [8],-1.82%
same,"activity, negative = cell killing",[1]; [9],2.63%
same,"activity, negative = cell killing",[1]; [10],8.89%
same,Potency,astro,inactive
O=C(O)C1CCCN1 (stereo not drawn),"activity, negative = cell killing",[1]; [4],-8.24%
same,"activity, negative = cell killing",[1]; [5],-1.47%
same,"activity, negative = cell killing",[1]; [6],-1.4%
same,Potency,astro,inactive
CC(Oc1ccccc1)C(=O)N[C@@H]1C(=O)N2[C@@H]1SC(C)(C)[C@@H]2C(=O)O (stereo partly drawn),"activity, negative = cell killing",[1]; [8],1.64%
same,"activity, negative = cell killing",[1]; [9],-4.78%
same,"activity, negative = cell killing",[1]; [10],-2.95%
same,"activity, negative = cell killing",[1]; [11],2.19%
same,Potency,astro,inactive
CNC(C)[C@@H]1CC[C@@H](N)[C@@H](O[C@H]2[C@H](O)[C@@H](O[C@H]3OC[C@](C)(O)[C@H](NC)[C@H]3O)[C@H](N)C[C@@H]2N)O1 (stereo partly drawn),"activity, negative = cell killing",[1]; [8],-7.4%
same,"activity, negative = cell killing",[1]; [9],-11.6%
same,"activity, negative = cell killing",[1]; [10],12.7%
same,"activity, negative = cell killing",[1]; [11],-18.8%
same,Potency,astro,inactive
C=C(NC(=O)C(=C)NC(=O)c1csc(C2=N[C@@H]3c4csc(n4)[C@H]4NC(=O)c5csc(n5)[C@H]([C@](C)(O)[C@@H](C)O)NC(=O)[C@H]5CSC(=N5)C(=CC)NC(=O)C([C@@H](C)O)NC(=O)c5csc(n5)[C@]3(CC2)NC(=O)[C@H](C)NC(=O)C(=C)NC(=O)[C@H](C)NC(=O)C([C@@H](C)CC)NC2C=Cc3c([C@H](C)O)cc(nc3C2O)C(=O)O[C@@H]4C)n1)C(N)=O (stereo partly drawn),"activity, negative = cell killing",[1]; [8],-17.2%
same,Potency,[1]; tumour line A,11.2 µM (active)
same,Potency,[1]; tumour line B,14.1 µM (active)
same,Potency,[1]; tumour line D,14.1 µM (active)
same,Potency,astro,inactive
CC1=CCC(C(C)(C)O)CC1 (stereo not drawn),"activity, negative = cell killing",[1]; [4],-2.21%
same,"activity, negative = cell killing",[1]; [5],-4.36%
same,"activity, negative = cell killing",[1]; [7],-13.1%
same,"activity, negative = cell killing",[1]; [6],-3.81%
same,Potency,astro,inactive
same,max response,[2],-0.27%
same,outcome,[3],inactive
CO[C@H]1C=CO[C@@]2(C)Oc3c(C)c(O)c4c(O)c(c5c(nc6cc(C)ccn65)c4c3C2=O)NC(=O)/C(C)=C\C=C[C@H](C)[C@H](O)[C@@H](C)[C@@H](O)[C@@H](C)[C@H](OC(C)=O)[C@@H]1C,"activity, negative = cell killing",[1]; [4],-10.2%
same,"activity, negative = cell killing",[1]; [5],-26.2%
same,"activity, negative = cell killing",[1]; [6],-2.47%
same,Potency,astro,inactive
Cc1cn([C@H]2C[C@H](O)[C@@H](CO)O2)c(=O)[nH]c1=O,"activity, negative = cell killing",[1]; [4],-14.8%
same,"activity, negative = cell killing",[1]; [5],6.82%
same,"activity, negative = cell killing",[1]; [7],-23.5%
same,"activity, negative = cell killing",[1]; [6],-19.1%
same,Potency,astro,inactive
O=C(O)CCC(=O)C(=O)O,"activity, negative = cell killing",[1]; [4],-7.95%
same,"activity, negative = cell killing",[1]; [5],2.23%
same,"activity, negative = cell killing",[1]; [7],-23.8%
same,"activity, negative = cell killing",[1]; [6],3.09%
same,Potency,astro,inactive
same,max response,[2],0.868%
same,outcome,[3],inactive
